Results reported in PubChem BioAssay (NCATS).
Records with an inconclusive call do not appear. Calls of active or inactive are those of the source. Calls follow the shape of the dose curve; as a rule, active = well fitted cell-killing curve with a large enough effect; inconclusive = small, poorly fitted or top-dose-only effect; inactive = flat fitted curve, though single readings scatter. Where a SMILES comes first, the peptide text is derived from it. Bridges are numbered along the chain shown (N, C = ends). [ ]: non-standard residue; d: D form. hArg = N=C(N)NCCCC[C@H](N)C(=O)O; Mpa = O=C(O)CCS

Test: qHTS assay to identify small molecule inhibitors of chordoma cells - UCH-2 (AID 1259356)
Details: UCH-2 chordoma viability, CellTiter-Glo ATP luminescence, 48 h; series mostly up to 46.1 µM
From the text: NIH Chemical Genomics Center [NCGC]
Chordoma is a rare and slow growing tumor that can occur anywhere along the spine, from the base of the skull to the tailbone. Current treatment options for chordoma is surgery and radiation therapy for those who are not candidates for surgery. But chordomas tend to return in the same location or surrounding areas of the original tumor after surgery and/or radiation. Chemotherapy can slow down the progression of the tumor. As chordoma is slow growing, the general cytotoxic agents that kill fast growing cells are ineffective, and some patients have been reported to respond to molecularly targeted drugs.
NCATS Pharmaceutical Collection (NPC) containing approximately 3000 clinically approved and investigational drugs were used to screen at 15 concentrations in a chordoma cell lines, UCH-2, to identify small molecule compounds that can inhibit chordoma cell growth.
NCGC Assay Protocol Summary:
Human chordoma cell line UCH-2 was dispensed at 800 per well in 4uL of culture medium into white solid bottom 1536-well plates (Corning Life Sciences, Corning, NY) using a Multidrop Combi (Thermo Scientific, Waltham, MA) dispenser. The assay plates were incubated at 37 C and 5% CO2 for an overnight, and then 23nL of compounds dissolved in DMSO and positive control were transferred using a Pintool station (Wako, San Diego, CA). Compound treatment was followed by the addition of 1uL of the combination compounds (1uM Auranofin, 500nM each of Camptothecin, Doxorubicin, Rubitecan, and Topotecan) and assay medium to each well of the assay plates using Flying Reagent Dispenser (FRD, Aurora Discovery, San Diego, CA). The assay plates were incubated at 37 C and 5% CO2 for 48hr. Then 5uL of CellTiter-Glo reagent (Promega Corporation, Madison, WI) was added to each well of the assay plates using FRD. After 30min incubation at room temperature, the luminescence signal was quantified using a ViewLux plate reader (PerkinElmer, Shelton, CT).

Structure (SMILES) | outcome
CCc1cccc(CC)c1NC(=O)CN(CC(=O)O)CC(=O)O | inactive
O=C(/C=C/c1ccc(O)c(O)c1)O[C@@H]1C[C@@](OC(=O)/C=C/c2ccc(O)c(O)c2)(C(=O)O)C[C@@H](O)[C@@H]1O | inactive
CC(C)(C)NCC(O)COc1cccc2c1CCC(=O)N2 (stereo not given) | inactive
CCCCCCCCCCOc1cc2c(=O)c(C(=O)OCC)c[nH]c2cc1OCC | inactive
CC1(C)S[C@@H]2[C@H](NC(=O)C(C(=O)O)c3ccccc3)C(=O)N2[C@H]1C(=O)O (stereo not given in full) | inactive
O=S1(=O)OC(c2ccc(O)cc2)(c2ccc(O)cc2)c2ccccc21 | inactive
Cn1c([N+](=O)[O-])cnc1COC(N)=O | inactive
O=C(NCCCN1CCOCC1)c1ccc(Cl)cc1 | inactive
CN(C(=O)c1c(O)c2ccccc2n(C)c1=O)c1ccccc1 | inactive
O=c1[nH]cnc2nc[nH]c12 | inactive
CC(C)=CCC[C@@](C)(O)[C@H]1CC=C(C)CC1 | inactive
CCN[C@H]1CN(CCCOC)S(=O)(=O)c2sc(S(N)(=O)=O)cc21 | inactive
Cc1cc(OI)c(C(C)C)cc1-c1cc(C(C)C)c(OI)cc1C | inactive
C=CCSCC1Nc2cc(Cl)c(S(N)(=O)=O)cc2S(=O)(=O)N1 (stereo not given) | inactive
Cc1ccsc1/C=C/C1=NCCCN1C | inactive
O=C(c1ccccc1)C(O)c1ccccc1 (stereo not given) | inactive
NC(=O)CC[C@@H](N)C(=O)O | inactive
C[C@@H](c1ncncc1F)C(O)(Cn1cncn1)c1ccc(F)cc1F (stereo not given in full) | inactive
CC1CCc2cc(F)cc3c(=O)c(C(=O)O)cn1c23 (stereo not given) | inactive
CCOC(=O)OC(C)OC(=O)[C@@H]1N2C(=O)[C@@H](NC(=O)[C@H](N)c3ccccc3)[C@H]2SC1(C)C (stereo not given in full) | inactive

Structure (SMILES) | outcome
NC(N)=NCCN1CCCCCCC1 | inactive
O=C(CCBr)N1CCN(C(=O)CCBr)CC1 | inactive
NC(=O)NC1NC(=O)NC1=O (stereo not given) | inactive
Nc1ccc(S(=O)(=O)c2ccc(N)cc2)cc1 | inactive
Cc1ncc(CO)c(CN)c1O | inactive
NC(=O)c1ccc([N+](=O)[O-])cc1Cl | inactive
COc1ccccc1OC(=O)Oc1ccccc1OC | inactive
NS(=O)(=O)c1cc(-c2nn[nH]n2)c(NCc2cccs2)cc1Cl | inactive
CCCOC(=O)c1ccc(N)cc1 | inactive
NC(=O)[C@@H]1CSSCCC(=O)N[C@@H](CCCCN=C(N)N)C(=O)NCC(=O)N[C@@H](CC(=O)O)C(=O)N[C@@H](Cc2c[nH]c3ccccc23)C(=O)N2CCC[C@H]2C(=O)N1 ([Mpa][hArg]GDWPC-NH2; disulfide 1-7) | inactive
NNc1nnc(NN)c2ccccc12 | inactive
COc1ccc(C(=O)NCc2ccc(OCCN(C)C)cc2)cc1OC | inactive
COc1cc(O)cc(O)c1 | inactive
Cn1cc(C(=O)[C@@H]2CCc3nc[nH]c3C2)c2ccccc21 | inactive
CC(C)NC[C@@H](O)COc1ccc(CC(N)=O)cc1 | inactive
CC(=O)N(CC(O)CN(C(C)=O)c1c(I)c(C(=O)NCC(O)CO)c(I)c(C(=O)NCC(O)CO)c1I)c1c(I)c(C(=O)NCC(O)CO)c(I)c(C(=O)NCC(O)CO)c1I (stereo not given) | inactive
C[N+](C)(C)CC[N+]1(C)Cc2c(Cl)c(Cl)c(Cl)c(Cl)c2C1 | inactive
O=C(O)CCCCC1CCSS1 (stereo not given) | inactive
CC(=O)SC[C@@H](Cc1ccccc1)C(=O)NCC(=O)OCc1ccccc1 | inactive
O=C(O)Cc1ccc(CCNS(=O)(=O)c2ccc(Cl)cc2)cc1 | inactive
